Screening results as filed in PubChem.
PK Bst = modulators of Bacillus stearothermophilus pyruvate kinase; purified pyruvate kinase, luminescence ATP production; ribose 5-phosphate activator present at AC10; Potency, µM; 1.2% of 51,000 active; in the data active = potency below about 11 µM; inconclusive = mostly about 12 µM to 25 µM;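 the screen sought inhibitors and activators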;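 note: scaled between full activation by ribose 5 phosphate and full inhibition by luteolin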
ERK AVP block = inhibitors of vasopressin-stimulated ERK signaling pathway; AID 995; 0.99% of 72,000 active; Potency, µM (highest dose often 57.5 µM), without a hit: top-dose activity, negative = inhibition, actives largely listed as inhibitors; HEK293-V1b, vasopressin-stimulated pERK AlphaScreen; note: nearly all actives have a fitted effect of over 55% in size
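V1b-HEK293 cells; cpd 30 min 37C; 25 nM vasopressin 5 min; lyse 10 min; AlphaScreen beads 5 hr RT. Normalized to DMSO basal and 25 nM vasopressin; AC50 by Hill fit.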
HADH2 inh = blocks human hydroxyacyl-CoA dehydrogenase type II | Q99714 | recombinant HADH2, NADH fluorescence, beta-hydroxybutyryl-CoA | Potency, µM (titrated, usually from 57.1 µM), inactives show at the top dose activity change, negative = inhibition, actives largely listed as inhibitors | 3.4% of 73,000 active; note: nearly all actives have a fitted effect of over 60% in size
Target sequence (Q99714 whole entry, looked up, one chain of several): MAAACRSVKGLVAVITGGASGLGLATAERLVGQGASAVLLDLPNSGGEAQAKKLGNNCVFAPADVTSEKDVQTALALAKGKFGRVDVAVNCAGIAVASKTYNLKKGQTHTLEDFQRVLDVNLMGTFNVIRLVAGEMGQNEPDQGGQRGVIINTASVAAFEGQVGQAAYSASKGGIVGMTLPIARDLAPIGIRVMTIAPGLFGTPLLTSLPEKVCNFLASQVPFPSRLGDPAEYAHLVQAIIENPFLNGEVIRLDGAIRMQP
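NADH fluorescence (ex 360/em 450 nm) read every 30 s for 4 min; activity taken as last-minus-first time point difference. Enzyme 20 nM, NAD+ 1 mM, beta-hydroxybutyryl-CoA 90 uM, pH 9.0 Tris buffer.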
HSD17B inhib = inhibitors of human HSD17B10 dehydrogenase. recombinant HSD17B10, NADH fluorescence kinetic. AID 893. Q99714. 7.6% of 75,000 active. Potency, µM (series often up to 57.1 µM), for inactives: top-dose activity change, negative = inhibition, hits mostly inhibitors;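 note: the protocol describes HADH2 (HSD17B10) and not the HSD17B4 of the title; nearly all actives have a fitted effect of over 70% in size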
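Enzyme plus compound, 15 min room temperature; substrate mix added (NAD+ 1 mM, beta-hydroxybutyryl-CoA 90 uM final); plates read kinetically for NADH fluorescence. HADH2 was His-tagged, E. coli-derived, 20 nM.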
FLuc inh = blocks Photinus pyralis firefly luciferase activity; P08659; 2.2% of 72,000 active; purified firefly luciferase, luminescence, 8 min; AID 411; Potency, µM (series often up to 57.1 µM), for the others: at the top dose activity change, negative = inhibition, actives largely listed as inhibitors; note: nearly all actives have a fitted effect of over 40% in size
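Titration-based qHTS; buffer 50 mM imidazole pH 7.2, 50 mM KCl, 7 mM MgCl2, 10 uM ATP, 0.01% Tween 20, 0.05% BSA; luciferase/luciferin detector mix added after compound; 8 min, ambient; luminescence.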
ALOX15 inhib = inhibitors of human 15-lipoxygenase (ALOX15). purified 15hLO-1, xylenol orange hydroperoxide absorbance. P16050. Potency, µM (top dose mostly 57.1 µM), without a hit: top-dose activity change, negative = inhibition, usual class: inhibitors. 1.4% of 74,000 active; note: nearly all actives have a fitted effect of over 55% in size
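Compounds were preincubated 15 min at room temperature with 40 nM purified human enzyme (25 mM Hepes pH 7.5, 0.01% Triton X-100); 50 uM arachidonic acid reacted 6 min. Fe-xylenol orange detection, 30 min, absorbance ratio 573/405 nm.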
* = called active by the depositor; i = inactive; ? = inconclusive; . = no result shown; [ ] = dose if it differs, or a comment. This is a sample that favours compounds with a hit; in the whole collection about 11% have one here. Unless noted, calls come from the whole dose curve; as a rule, active = well fitted curve in the direction sought with a large enough effect; inconclusive = small, poorly fitted or top-dose-only effect, or another doubt; inactive = no such curve, though single readings can be large; an effect the other way counts as inactive or inconclusive. Unless noted, % is set by controls: 0 for no effect and ±100 for the full control effect; potency is the fitted concentration of half-maximal effect.

SMILES	PK Bst	ERK AVP block	HADH2 inh	HSD17B inhib	FLuc inh	ALOX15 inhib
Cn1c(=O)c2c(nc(OC/C=C/c3ccccc3)n2C)n(C)c1=O	>57	-8%	?	-6%	1%	9%
Cc1nn2cc(-c3ccc(-c4ccccc4)cc3)nc2s1	.	10%	-5%	?	1µM*	3%
CC1(C)NC(=O)N(CC(O)COc2ccc(-c3ccc(C#N)cc3)cc2)C1=O (stereo not given)	>57	?	-3%	13µM*	-2%	4%
Cc1ccc(-c2nnc(N3CCN(C(=O)CN4C(=O)c5ccccc5C4=O)CC3)c3ccccc23)cc1	>57	-7%	-25%	20µM*	1%	?
Cc1nc2ccc(C(=O)O)cc2c2c1CC(C)S2 (stereo not given)	>57	-14%	3.2µM*	25µM*	0%	-3%
NC(=O)c1ccsc1NC(=O)COc1ccccc1	i	-21%	?	-30%	20µM*	-9%
CN(C)c1ncc(C(=O)O)cn1	>57	3%	-5%	?	0%	?
CCOc1nc(-c2ccccc2)ccc1-c1noc(-c2cccnc2)n1	>57	-8%	-23%	32µM*	1%	5%
COc1ccccc1CNc1ccnc(-c2ccc3c(c2)OCO3)n1	.	?	-29%	?	-3%[2.29 µM]	13µM*
CN(C)c1ccccc1C(=O)c1ccccc1N(C)C	.	-6%	23%	-13%	25µM*	-24%
Cc1nc2ccc(NC(=O)N3CCSCC3)cc2nc1C	>57	-9%	?	32µM*	-1%	-7%
C=CCNc1oc(-c2cccc3ccccc23)nc1C#N	>57	?	32µM*	32µM*	-13%	0.5µM*
CCOC(=O)c1[nH]c2ccc(OC)cc2c1NC(=O)CN1CCC2(CC1)OCCO2	>57	-7%	?	25µM*	0%	3%
CN(C)c1ncc2nc(-c3ccccc3)c(=O)n(C3CC3)c2n1	.	44%	?	25µM*	-4%[11.4 µM]	?
O=C(O)CCNc1ccccc1C(=O)O	.	-8%[11.5 µM]	-12%[11.4 µM]	3.2µM*	1%[11.4 µM]	3%[11.4 µM]
CCNC(=O)c1c(C)nc2ccccn12	.	4%	-4%	?	0%	5%
C=C(C)CN1CCN(c2c(CCC#N)c(C)c(C#N)c3nc4ccccc4n23)CC1	>11	.	.	.	0%[25.5 µM]	.
CN(C)c1ccc(-c2cc(-n3ccnc3)ncn2)cc1	.	3%	20µM*	25µM*	-6%[2.29 µM]	?
O=C(/C=C/N1CCOCC1)c1coc2ccccc12	.	.	-21%	?	.	?
O=C(O)C1CCN(C(=O)COc2ccc3c4c(c(=O)oc3c2)CCC4)CC1	>57	-1%	32µM*	32µM*	-5%	10%
CCOC(=O)CCc1c(C)c2ccc(OCC(=O)OC(C)C)cc2oc1=O	>57	-10%	-24%	25µM*	0%	-5%
O=C(Oc1ccccc1)n1c(=O)oc2ccc(Cl)cc21	.	.	-9%	4%	.	4%
Cn1c(C[C@@H](O)c2nc3ccccc3n2C)nc2ccccc21	.	-26%[11.5 µM]	6%[11.4 µM]	-6%[11.4 µM]	2%[11.4 µM]	11%[11.4 µM]
CCOC(=O)c1[nH]c2cc3c(cc2c1NC(=O)CN1CC(C)CC(C)C1)OCO3 (stereo not given)	3.5*	.	.	.	-1%[25.5 µM]	.
Cc1ccc(C2C(C#N)=C(N)SC(N)=C2C#N)c(C)c1	>57	19%	?	16µM*	1%	?
CC(C)[C@@H](CC(=O)N[C@@H]1CCCC[C@H]1C(=O)N[C@H](CC(=O)N[C@@H](CCC(=O)O)CC(=O)O)Cc1c[nH]c2ccccc12)NC(=O)C[C@H](Cc1c[nH]c2ccccc12)NC(=O)[C@@H]1CNCC[C@H]1N	.	.	-4%	.	.	.
Cc1c(/N=C/c2ccco2)n(Cc2ccccc2)c2ccccc12	.	13µM*	-19%[11.4 µM]	17%	0%	?
c1ccc(CCc2ccccc2-c2nc(-c3cccnc3)no2)cc1	.	3%	5%	-11%	2%	-1%
